# Experimental data as given in PubChem BioAssay AID504444 (National Center for Advancing Translational Sciences (NCATS), 2011).
# Out of some 360,000 compounds screened, about 7,500 (2.1%) were called active. Inconclusive results (about 20%) are left out. Shown is part of a subset that was picked to be rich in actives. Unmarked numbers belong to inactive results. Calls follow the shape of the dose curve; as a rule, active = well fitted inhibition curve with a large enough effect; inconclusive = small, poorly fitted or top-dose-only effect, or effect the other way; inactive = flat fitted curve, though single readings scatter.
# Assay: Nrf2 qHTS screen for inhibitors; also: nearly all actives have a fitted effect of over 60% in size
# Conditions: A549 ARE-Fluc reporter, luciferase luminescence, 18-24 h; series mostly up to 46 µM; activity change, negative = inhibition: at the top concentration
# Procedure, shortened: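 Reporter: ARE-Fluc in A549. Exposure: 18-24 h, 37 °C, 5% CO2, 5% FBS OPTI-MEM. Readouts: fluorescent cytotoxicity (CellTiter-Fluor), then luminescent Nrf2 signal after BugLite.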
# % is scaled to controls: 0 for no effect and ±100 for the full control effect; potency is read from the fitted curve at half-maximal effect.
SMILES,"activity change, negative = inhibition",Potency
COc1ccc(N2CCN(C(=O)CSCc3nc(-c4ccccc4Cl)oc3C)CC2)cc1,–,1.84 µM (active)
COc1ccc(NS(=O)(=O)c2cc(NC(=O)/C=C/c3cc(OC)c(OC)c(OC)c3)ccc2N2CCCCC2)cc1,-12.4%,–
CC(=O)c1ccc(-c2nnc(CCC(=O)N(C)Cc3cnc4ccccn34)o2)s1,26.1%,–
CN1CCN(c2ccc(NC(=O)c3cc(Cl)c4c(c3)OCCO4)cc2)CC1,-2.22%,–
NS(=O)(=O)c1ccc(CCNC(=O)Nc2ccc(Cl)cc2)cc1,-19.8%,–
COc1ccc(NC(=O)Cn2c(=O)n(CCC(C)C)c(=O)c3cccnc32)cc1Cl,5.86%,–
C=CC[C@@H](CC(=O)N[C@H](CO)Cc1ccccc1)C(=O)N[C@H](C)COC(=O)[C@@H](CC=C)Cc1ccc(F)cc1,-13%,–
C=CC(=O)Nc1ccc(Nc2ccnc(Nc3ccc(N4CCN(C)CC4)cc3)n2)cc1,–,14.6 µM (active)
Cc1c(Cl)cccc1-c1ccc(CNCCCSc2nnnn2C)o1,-9.22%,–
COc1ccccc1S(=O)(=O)NCc1ccc(C(=O)N(C)Cc2ccc(F)cc2)cc1,–,23.1 µM (active)
Cn1nc(-c2ccccc2)c(CSc2cccc(Cl)c2)c1Cl,-17.6%,–
CC(=O)N1c2ccc(S(=O)(=O)N3CCCC(C(=O)Nc4cccc(Cl)c4)C3)cc2CC1C (centres undefined),–,6.51 µM (active)
O=C(Nc1c(Br)cc2c(c1Br)Cc1cc([N+](=O)[O-])ccc1-2)C(Cl)Cl,1.16%,–
Cc1ccc(Nc2nc(CSc3nnc(-c4ccncc4)n3-c3ccccc3C)cs2)cc1,–,9.2 µM (active)
OCCCNc1nc(-c2ccccc2)c2cc(Cl)ccc2n1,-5.54%,–
CC(C)(c1ccccc1)c1ccc(OCCN)cc1,1.37%,–
Cc1ccc2oc3c(c(=O)c2c1)C(c1ccc(O)cc1)N(Cc1ccc2c(c1)OCO2)C3=O (centres undefined),-8.81%,–
Cn1c(=O)n(C)c2cc(S(=O)(=O)Nc3ccc(F)cc3)ccc21,–,9.2 µM (active)
Cn1c(=O)c2c(nc(NCCc3ccccc3)n2Cc2ccccc2)n(C)c1=O,–,14.6 µM (active)
CC(=O)N1CCCc2cc(S(=O)(=O)CCC(=O)N3CCN(c4ccccc4)CC3)ccc21,-18.6%,–
CC(C)=C1SC(N2CCN(c3cccc(C)c3)CC2)=NC1=O,–,23.1 µM (active)
CCc1cccc(NC(=O)CN(c2ccc(C)c(C)c2)S(=O)(=O)c2ccsc2C(=O)OC)c1,2.91%,–
Cc1cccc(NS(=O)(=O)c2ccc(C)c(C(=O)NCC(c3ccccc3)N(C)C)c2)c1 (centres undefined),-21.8%,–
c1ccc(C(=NNc2nc3ccccc3s2)c2ccccn2)cc1,–,9.2 µM (active)
Cc1ccc(S(=O)(=O)c2c(COC(=O)c3cccc(Cl)c3)c(-c3ccccc3)nn2C)cc1,4.27%,–

SMILES,"activity change, negative = inhibition",Potency
Cc1ccc(NC(=O)CSc2cccc3cccnc23)c(C)c1,0.544%,–
CCCCNc1nc2c(c(=O)n(C)c(=O)n2C)n1Cc1cccc(OC)c1,–,5.8 µM (active)
C=CCNC(=O)c1ccc2nc(-c3ccco3)c(-c3ccco3)nc2c1,-0.251%,–
O=C(c1c(F)cccc1Cl)N1CCN(c2ccccn2)CC1,28.8%,–
COc1ccccc1OCCNc1cc(N2CCOCC2)ccc1[N+](=O)[O-],-5.26%,–
COc1cc2c(cc1OC)C(Cc1cc(OC)c(OC)cc1[N+](=O)[O-])=NCC2,-10.8%,–
NC(=O)C1(Nc2ccc([N+](=O)[O-])cc2)CCCC1,-7.2%,–
COc1ccc(CN2C(CC(=O)Nc3cccnc3)c3ccc(C(F)(F)F)cc3S2(=O)=O)cc1 (centres undefined),-7.15%,–
Cc1cccc(N=C2NN=C(c3c[nH]c4ccccc34)CS2)c1,9.67%,–
C#CCOCCOCCOCCNc1nc(N2CCN(C(=O)Cn3cc(CCO)nn3)CC2)nc(N2CCN(C(=O)[C@H](CCCCN)n3cc(CCCC)nn3)CC2)n1,6.59%,–
CCOc1ccc(NC(=O)CN(C)C(=O)c2cccc(S(=O)(=O)N3CCCC3)c2)cc1OCC,6.49%,–
C[n+]1ccc(/C=C/c2c[nH]c3ccccc23)cc1,–,0.82 µM (active)
CCOC(=O)N1CCc2c(sc3c2c(=O)n(-c2ccc(CC)cc2)c(=O)n3C)C1,-7.99%,–
CC(C)[C@@H](C(=O)OCC(=O)c1ccc2c(c1)NC(=O)CO2)N1C(=O)c2ccccc2C1=O,-8%,–
CC1CC(C)CN(c2oc(-c3ccc(OCc4ccc(Cl)cc4)cc3)nc2C#N)C1 (centres undefined),1.72%,–
Cc1ccc(C)n1-c1nnc(N2CCC(C(=O)NCc3ccccc3Cl)CC2)s1,4.84%,–
CC1Cc2nc(SCC(=O)Nc3ccccc3F)n(C)c(=O)c2S1 (centres undefined),-23.4%,–
O=S(=O)(c1ccc2c(c1)OCCCO2)N1CCN(S(=O)(=O)c2c(F)cccc2F)CC1,18.5%,–
CCN(CCCNC(=O)c1cc(Nc2ccc(OC)cc2)nc2ccccc12)c1cccc(C)c1,6.69%,–
COCCn1c(SCC(=O)N2CCCCCC2)nc2c(c1=O)SCC2,2.1%,–
O=C(CSc1nnc2c(n1)[nH]c1ccccc12)NC1CCCCC1,–,3.66 µM (active)
CCN1C[C@@H]2[C@@H]3C(=O)N(Cc4ccccc4)C(=O)[C@@H]3[C@](Cc3ccccc3)(C(=O)OC)N2C1=NC1CCCCC1,-21.2%,–
CC(=O)c1cccc(S(=O)(=O)N2CCC(n3nnc4cc(F)ccc43)CC2)c1,-2.65%,–
CCCCn1c(SCC(=O)N2CCCC2=O)nc2cc(S(N)(=O)=O)ccc21,10.2%,–
COc1ccccc1C1C(C#N)=C(N)Oc2c1c(-c1ccccc1)nn2-c1ccccc1 (centres undefined),–,20.6 µM (active)

SMILES,"activity change, negative = inhibition",Potency
Cc1cc(C)cc(OCC(=O)Nc2ccc(N3CCOCC3)cc2N2CCOCC2)c1,-24.6%,–
CCOc1ccccc1NC(=O)c1ccc2c(c1)CCN2S(=O)(=O)c1ccc(C)cc1,14.1%,–
COc1ccccc1CNS(=O)(=O)c1cc(Br)cc2c1N(C(C)=O)C(C)C2 (centres undefined),1.68% [at 9.27 µM],–
Cc1ccccc1OCc1ccc(-c2nc(C#N)c(N3CCCCC3)o2)o1,9.3%,–
COc1ccc(Br)cc1/C=N/Nc1ccc(S(=O)(=O)Nc2ccccc2C(=O)O)cc1[N+](=O)[O-],-5.1%,–
C(=N\N1CCN(c2ccccn2)CC1)/C1=C(N2CCOCC2)C(=C/c2ccccc2)/CC1,2.38%,–
O=S(=O)(Nc1ccccn1)c1ccc(Oc2ccccc2)cc1,-25.2%,–
Cc1ccc(-c2noc(CSc3nnc(-c4ccc(Cl)cc4)n3C)n2)cc1,-23.8%,–
Cc1cc(C2=NNC(=Nc3ccc(S(=O)(=O)N4CCOCC4)cc3)SC2)c(C)n1CC1CCCO1 (centres undefined),14%,–
COc1ccc(C(=O)NNC(=S)NC(=O)c2ccccc2[N+](=O)[O-])cc1,-1.05%,–
COC(=O)Cn1cc(C(=O)c2cccs2)c2ccccc21,-13.8%,–
CCN(CC)c1ccc(NC(=O)CN2C(=O)c3cccnc3Oc3ccc(Cl)cc32)c(C)c1,-2.21%,–
COc1ccc(CNC(=O)CSCc2nc(-c3ccccc3F)oc2C)cc1,-4.11%,–
CCOC(=O)c1cc(=O)c2ccc(OCc3ccccc3)cc2o1,0.81%,–
C[C@@H]1NS(=O)(=O)c2cc(Cl)ccc2O[C@@H]1c1ccccc1,-9.06%,–
C/C(=N\OCC(=O)O)c1ccc(Cl)cc1,1.65%,–
CCN1CCN(CCNC(=O)c2ccc(/C=C3/Sc4ccccc4N(Cc4cccc(C)c4)C3=O)cc2)CC1,6.25%,–
C=CCN1C=C(C(=O)c2ccccc2)C(=O)CC1,-4.83%,–
CC(C)OCCCNc1ncnc2c1[nH]c1ccc(F)cc12,–,4.11 µM (active)
COc1cccc(CNCCSc2nnnn2C)c1OCc1ccccc1Cl,-11.2%,–
O=[N+]([O-])c1ccc(S(=O)(=O)N2CCN(c3nc(-c4ccccc4)nc4ccccc34)CC2)cc1,-12.6%,–
Cc1ccc(-c2nn(CCC(=O)Nc3ccc(Cl)c(Cl)c3)c(=O)c3ccccc23)cc1,-4.96%,–
CCOCCCNC(=O)c1cn(CC)c2ccc(S(=O)(=O)N3CCc4ccccc4C3)cc2c1=O,-18.4%,–
Cc1cn(COC/C=C/c2ccccc2)c(=O)[nH]c1=O,0.354%,–
COc1ccc(C(=O)OCC(=O)c2cc(C)n(CC3CCCO3)c2C)cc1[N+](=O)[O-] (centres undefined),-11.4%,–

SMILES,"activity change, negative = inhibition",Potency
CC(Nc1nc(C(F)(F)F)nc2ccccc12)c1cccs1 (centres undefined),4.12%,–
CC(=O)OCC(COC(C)=O)OC(C)=O,6.37%,–
O=[N+]([O-])c1cccc2ncccc12,-7.71%,–
Cc1ccc(NC(=O)C2CCC(C(C)(C)C)CC2)cc1S(=O)(=O)N1CCOCC1 (centres undefined),–,20.6 µM (active)
COC(=O)CSc1nc2ccccc2c(=O)n1Cc1ccccc1,4.16%,–
O=C(CN1CCN(c2ccc(Cl)cc2)CC1)c1ccccc1,-0.714%,–
CC[C@]1(C(=O)OC)[C@H]2C(=O)N(Cc3ccccc3)C(=O)[C@H]2[C@H]2CN=C(SCc3ccc(Cl)cc3)N21,-8.32%,–
CCCOc1ccc(Cc2c(O)nc(SC)[nH]c2=O)cc1C,3.9%,–
COc1ccc2[nH]c3c(C)c4cc[n+](C)cc4c(C)c3c2c1,–,8.2 µM (active)
CCN(C[C@H]1N[C@@](Cc2ccccc2)(C(=O)OC)[C@H]2C(=O)N(Cc3ccccc3)C(=O)[C@@H]12)C(=O)c1ccc(C)cc1,-0.16%,–
O=C(NC(Nc1nc2ccc([N+](=O)[O-])cc2s1)(C(F)(F)F)C(F)(F)F)c1ccccc1,–,2.59 µM (active)
CCOC(=O)CN/C=C(\C#N)c1ccc(F)cc1,0.372%,–
CC(C)N(C(=O)[C@H]1C[C@H](CC(=O)NCCC2=CCCCC2)C(=O)N2CCc3c([nH]c4cc(CCC(=O)N(C)C)ccc34)[C@]12C)C(C)C,5.78%,–
CCOc1ccc(N2C(=O)CC(N(O)c3ccccc3)C2=O)cc1 (centres undefined),10.4%,–
COc1ccc(S(=O)(=O)Nc2ccc3cn[nH]c3c2)cc1[N+](=O)[O-],6.63%,–
CCN(CC)S(=O)(=O)c1ccc(N2CCOCC2)c(NC(=O)C(C)Oc2ccc(F)cc2)c1 (centres undefined),-0.342%,–
C/C(=N\NC(=O)Cc1ccc(F)cc1)c1ccc(F)cc1,-2.05%,–
O=C(CN1C(=O)c2ccccc2S1(=O)=O)NC1CCCCC1,3.92%,–
COc1ccc(NS(=O)(=O)c2ccc3oc(SCC(N)=O)nc3c2)cc1,–,23.1 µM (active)
Oc1ccc(Br)cc1C1C=C(c2ccc3c(c2)OCO3)NC(c2ccc(Cl)cc2)N1 (centres undefined),7.41%,–
Cc1ccc(S(=O)(=O)N2CCC(C(=O)Nc3cc(C)ccc3C)CC2)cc1,-22.1%,–
CCOc1ccc(S(=O)(=O)c2cn(Cc3ccccc3)c3ccc(OCC)cc3c2=O)cc1,2.51%,–
CCCN1CN=C(NS(=O)(=O)c2ccc(NC(C)=O)cc2)NC1,0.228%,–
CC(C)OC(=O)CN1CCN(c2ccc(Cl)cc2)CC1,–,16.4 µM (active)
